Assay results: PubChem BioAssay (Tox21)
Values joined by “and” are separate entries in the source; they are usually repeats but may differ in a detail not shown here. Equal values may be shown once. Records with an inconclusive call do not appear. Where a structure was tested more than once in an assay, its records may differ in their call. Active and inactive are the calls of the source. Unless noted, calls follow the shape of the dose curve; as a rule, active = well fitted curve in the direction sought with a large enough effect in the repeat runs; inconclusive = weak or mixed curves; inactive = no such curve, though single readings can be large; an effect the other way counts as inactive or inconclusive.

Tests used:
[1] = qHTS assay for small molecules that induce genotoxicity in human embryonic kidney cells expressing luciferase-tagged ATAD5 (AID 651632); also: nearly all actives have a fitted effect of over 15% in size
Outline: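 HEK293T cells carrying a luciferase reporter tagged to ATAD5 were exposed to compound or DMSO vehicle for 16 hr at 37C, 5% CO2. Amplite was added, and after 30 min at room temperature luciferase activity was read as a marker of ATAD5 induction.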

[2] = qHTS assay for small molecule agonists of the p53 signaling pathway - cell viability (AID 651633; calls by dose curve; also: nearly all actives have a fitted effect of over 30% in size; also: potency is read from the fitted curve at half-maximal effect)
Outline: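 p53RE-bla cells were treated with compound for 16 hours at 37 C. Cytotoxicity was then measured as CellTiter-Glo luminescence after 30 min at room temperature.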

[3] = qHTS assay for small molecules that induce genotoxicity in human embryonic kidney cells expressing luciferase-tagged ATAD5 - cell viability (AID 651634; calls by dose curve; also: nearly all actives have a fitted effect of over 25% in size; also: potency is read from the fitted curve at half-maximal effect)
Outline: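 HEK293T cells expressing luciferase-tagged ATAD5 were exposed to compound or DMSO for 15.5 hr at 37C, 5% CO2. Viability was then read as live-cell protease activity by CellTiter-Fluor fluorescence after 30 min at 37C.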

[4] = qHTS assay for small molecule disruptors of the mitochondrial membrane potential - cell viability (AID 720634; calls by dose curve; also: nearly all actives have a fitted effect of over 20% in size; also: potency is read from the fitted curve at half-maximal effect)
Outline: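 HepG2 cells seeded overnight at 37 C, then exposed to compound or DMSO for 1 hr at 37 C, 5% CO2. m-MPI dye added, then CellTiter-Glo for 30 min at room temperature; viability read as ATP luminescence.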

[5] = qHTS assay to test for compound auto fluorescence at 590 nm (red) in HepG2 cells (AID 720674)
Outline: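 Fluorescence at 590 nm emission following 540 nm excitation was recorded from HepG2 wells one hour after compound transfer, with DMSO-only wells as vehicle and Rose Bengal sodium equivalency as the scale.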

[6] = qHTS assay to test for compound auto fluorescence at 535 nm (green) in HepG2 cells (AID 720675)
[7] = qHTS assay to test for compound auto fluorescence at 460 nm (blue) in HEK293 cells (AID 720678)
Outline: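 After cell attachment (4-5 hr, 37C), compounds were pinned onto HEK293 monolayers in 10% dialyzed FBS medium. The blue channel (405/460 nm) was read following overnight culture. Equivalency was calculated against triamterene.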

[8] = qHTS assay to test for compound auto fluorescence at 590 nm (red) in HEK293 cells (AID 720679)
Outline: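 Plates of HEK293 cells (10% dialyzed FBS) are treated with 23 nL compound or DMSO vehicle after a 4-5 hr attachment period, incubated overnight at 37C, and read for red fluorescence at 540/590nm.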

[9] = qHTS assay to test for compound auto fluorescence at 535 nm (green) in HEK293 cells (AID 720680)
[10] = qHTS assay to test for compound auto fluorescence at 460 nm (blue) in HEK293 cell free culture (AID 720681)
Outline: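 Compounds were added to cell-free DMEM with 10% FBS and fluorescence read directly. The blue channel used 405 nm excitation and 460 nm emission, with triamterene as the reference fluorophore.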

[11] = qHTS assay to test for compound auto fluorescence at 535 nm (green) in HEK293 cell free culture (AID 720682)
Outline: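 No cells present: wells hold DMEM supplemented with 10% FBS, into which compound or vehicle is pinned. Green emission is then recorded (485 nm excitation, 535 nm emission) and scaled to fluorescein.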

[12] = qHTS assay to test for compound auto fluorescence at 590 nm (red) in HEK293 cell free culture (AID 720683)
Outline: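 Cell-free wells of DMEM with 10% FBS received compound, and intrinsic fluorescence was read at excitation/emission 540/590 nm. Values expressed as equivalence to Rose Bengal sodium.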

[13] = qHTS assay to test for compound auto fluorescence at 590 nm (red) in HepG2 cell free culture (AID 720684)
Outline: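 Compound was pinned into wells holding MEM with 10% FBS and no cells, and red fluorescence was read at Ex/Em 540/590 nm. Signal is expressed as auto fluorescence equivalency relative to Rose Bengal sodium.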

[14] = qHTS assay to test for compound auto fluorescence at 460 nm (blue) in HepG2 cell free culture (AID 720685)
Outline: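 Compound (23 nL) or DMSO pinned into cell-free MEM with 10% FBS; blue fluorescence read at 405/460 nm excitation/emission, expressed as auto-fluorescence equivalency to triamterene.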

[15] = qHTS assay to test for compound auto fluorescence at 535 nm (green) in HepG2 cell free culture (AID 720686)
[16] = qHTS assay to test for compound auto fluorescence at 460 nm (blue) in HepG2 cells (AID 720687)
Outline: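 HepG2 cells in MEM with 10% FBS, attached overnight at 37 C, were exposed to compound or DMSO for 1 hr at 37 C, 5% CO2. Blue fluorescence was read at 405/460 nm, with triamterene as reference fluorophore.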

[17] = molecular target: Glucocorticoid receptor (Homo sapiens) (UniProt P04150); assay: qHTS assay to identify small molecule agonists of the glucocorticoid receptor (GR) signaling pathway (AID 720691; active = well fitted activation curve with a large enough effect in the signal ratio in the repeat runs, not every such curve was filed as active; the % refers to the signal ratio)
Outline: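 GR-bla HeLa cells (beta-lactamase reporter under glucocorticoid response element) were plated 4 h at 37 C/5% CO2, given compounds in DMSO, and incubated 18 h at 37 C. LiveBLAzer B/G FRET substrate was added for 2 h at room temperature, then fluorescence intensity read.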

[18] = qHTS assay for small molecule disruptors of the mitochondrial membrane potential (AID 720635); also: potency is read from the fitted curve at half-maximal effect
Outline: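 HepG2 cells exposed to compound 1 hr at 37C, then Mito-MPS dye 30 min. Ratio read of aggregate (540/590 nm) versus monomer (490/535 nm) fluorescence.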

[19] = molecular target: Glucocorticoid receptor (Homo sapiens) (UniProt P04150); assay: qHTS assay to identify small molecule antagonists of the glucocorticoid receptor (GR) signaling pathway (AID 720692; active = well fitted inhibition curve with a large enough effect in the signal ratio in the repeat runs, not every such curve was filed as active; the % refers to the signal ratio)
Outline: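 GR-bla HeLa cells (beta-lactamase reporter under glucocorticoid response element) were pre-plated 4 h at 37 C, treated with compounds plus 5 nM dexamethasone (final) for 18 h, then read by LiveBLAzer B/G FRET fluorescence after 2 h.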

[20] = qHTS assay for small molecule agonists of the p53 signaling pathway (AID 651631; calls by dose curve; also: nearly all actives have a fitted effect of over 15% in size; also: potency is read from the fitted curve at half-maximal effect)
Outline: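 Agonist mode screen using a stably integrated beta-lactamase gene under p53 response elements in HCT-116 cells. Compound exposure lasts 16 h at 37 °C; fluorescence intensity is measured following 2 h FRET substrate loading.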

Measured: Potency

Glucocorticoid receptor (Homo sapiens), sequence (P04150 whole entry, looked up): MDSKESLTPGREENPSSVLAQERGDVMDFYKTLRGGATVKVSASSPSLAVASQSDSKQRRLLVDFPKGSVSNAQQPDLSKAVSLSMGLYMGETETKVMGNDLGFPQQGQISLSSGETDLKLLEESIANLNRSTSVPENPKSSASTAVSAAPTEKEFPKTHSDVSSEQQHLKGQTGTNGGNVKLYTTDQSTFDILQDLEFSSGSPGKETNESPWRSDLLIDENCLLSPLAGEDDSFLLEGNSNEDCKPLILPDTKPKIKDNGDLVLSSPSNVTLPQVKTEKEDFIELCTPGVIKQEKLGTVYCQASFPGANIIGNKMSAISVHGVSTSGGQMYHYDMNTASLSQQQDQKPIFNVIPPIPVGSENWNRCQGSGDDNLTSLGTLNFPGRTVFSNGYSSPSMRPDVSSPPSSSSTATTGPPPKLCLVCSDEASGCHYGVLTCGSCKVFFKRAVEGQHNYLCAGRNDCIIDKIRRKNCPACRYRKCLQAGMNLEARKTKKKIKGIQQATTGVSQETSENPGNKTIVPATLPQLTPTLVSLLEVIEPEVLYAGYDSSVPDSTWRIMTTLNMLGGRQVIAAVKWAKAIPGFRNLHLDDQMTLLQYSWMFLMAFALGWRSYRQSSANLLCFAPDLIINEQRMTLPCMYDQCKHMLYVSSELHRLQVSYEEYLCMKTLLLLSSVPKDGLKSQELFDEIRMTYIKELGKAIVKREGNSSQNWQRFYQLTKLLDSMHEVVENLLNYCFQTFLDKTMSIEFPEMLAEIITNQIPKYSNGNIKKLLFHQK

NP(N)(=O)NC(=O)c1ccc(F)cc1
not listed: [18] | [19] | [20]
inactive: all other assays above

CC(C)(C)c1ccc(CCOc2ncnc3ccccc23)cc1
not listed: [8] | [17] | [19] | [20]
inactive: all other assays above

O=[N+]([O-])c1cc(Cl)c(Cl)cc1Cl
not listed: [18] | [19] | [20]
inactive: all other assays above

O=S(=O)(c1ccccc1)c1ccccc1
not listed: [17] | [18] | [19] | [20]
inactive: all other assays above

FC(Cl)(Cl)C(F)(Cl)Cl
not listed: [17] | [19] | [20]
inactive: all other assays above

NCCc1cc(O)c(O)cc1O
not listed: [10] | [20]
inactive: all other assays above

C[C@H]1[C@@H]2Cc3ccc(O)cc3[C@@]1(C)CCN2C
not listed: [20]
inactive: all other assays above

Nc1cccc2ccccc12
not listed: [1] | [3] | [8] | [13] | [17] | [18] | [19]
inactive: all other assays above

CON(C)C(=O)Nc1ccc(Cl)cc1
not listed: [18] | [19] | [20]
inactive: all other assays above

CCC(C)(C)c1ccc(O)c(C(C)(C)CC)c1
active: [2] 21.4 µM and 27.3 µM | [3] 53.9 µM | [4] 6.04 µM | [18] 1.52 µM and 1.37 µM
not listed: [13] | [17] | [19] | [20]
inactive: all other assays above

O=C1NC(=O)C(=O)C(=O)N1
not listed: [13] | [19] | [20]
inactive: all other assays above

Cc1cccc(C)c1NC1=NCCCS1
not listed: [17] | [18] | [19] | [20]
inactive: all other assays above

CCC1CCC(=O)O1 (stereo not given)
not listed: [19] | [20]
inactive: all other assays above

c1ccc2sc(SNC3CCCCC3)nc2c1
active: [18] 67.8 µM and 54.5 µM
not listed: [20]
inactive: all other assays above

COc1ccc(C(=O)c2c(C)n(CCN3CCOCC3)c3ccccc23)cc1
not listed: [18] | [19] | [20]
inactive: all other assays above

C[N+]1(CCC(C(N)=O)(c2ccccc2)c2ccccc2)CCCCC1
not listed: [8] | [20]
inactive: all other assays above

Cc1nc(N(C)C)nc(OC(=O)N(C)C)c1C
not listed: [10] | [19] | [20]
inactive: all other assays above

O=[N+]([O-])/C=C/c1ccccc1
active: [20] 2.47 µM and 2.43 µM
62.1 µM (active) and inactive: [4]
not listed: [1] | [2] | [3] | [17] | [18] | [19]
inactive: all other assays above

CN(C1CCCCC1)C1CCCCC1
not listed: [20]
inactive: all other assays above

Cc1ccc(N)c(C)c1
not listed: [10] | [19] | [20]
inactive: all other assays above

CCOP(=O)(SC(C)CC)N1CCSC1=O (stereo not given)
not listed: [17] | [19] | [20]
inactive: all other assays above

CCc1cnc(C2=NC(C)(C(C)C)C(=O)N2)c(C(=O)O)c1 (stereo not given)
not listed: [20]
inactive: all other assays above

CC(C)(C)CC(C)(C)c1ccc(O)cc1
active: [2] 29.8 µM and 30.6 µM | [3] 61.1 µM | [4] 23.7 µM and 17.2 µM | [18] 3.35 µM and 1.72 µM
not listed: [17] | [19] | [20]
inactive: all other assays above

O=C(N[C@H]1CN2CCC1CC2)c1ccc2c(c1)OCCO2
not listed: [10] | [20]
inactive: all other assays above

CCOC(=O)NC(O)C(Cl)(Cl)Cl (stereo not given)
not listed: [8] | [10] | [17] | [19] | [20]
inactive: all other assays above

C=CCN1C[C@H](C)N([C@H](c2ccc(C(=O)N(CC)CC)cc2)c2cccc(OC)c2)C[C@H]1C
not listed: [8] | [20]
inactive: all other assays above

C=CCSSCC=C
not listed: [13] | [17] | [19] | [20]
inactive: all other assays above

CCOP(=O)(O)C(N)=O
active: [18] 3.44 µM
not listed: [19] | [20]
inactive: all other assays above

CCC1(C2=NCCN2)Cc2ccccc2O1 (stereo not given)
not listed: [8] | [13] | [17] | [19] | [20]
inactive: all other assays above

Clc1ccccc1
not listed: [20]
inactive: all other assays above
